Inconclusive results are not listed. The source made the active and inactive calls. The call rests on the fitted dose curve; in most records, active means well fitted inhibition curve with a large enough effect; inconclusive means small, poorly fitted or top-dose-only effect; inactive means flat fitted curve, though single readings scatter.
Assay: qHTS for Inhibitors of Plasmodium falciparum (DD2) proliferation (AID 504314);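 on activity, negative = inhibition: plate controls were DMSO vehicle for no effect and artemisinin wells for full effect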
Conditions: P. falciparum Dd2 in erythrocytes, SYBR Green growth, 72 h; series mostly up to 1.12 µM; activity, negative = inhibition: at the top concentration
Text: Plasmodium falciparum is a virulent malarial parasite that kills 1-2 million people worldwide each year. Malaria not only inflicts tremendous suffering and morbidity on the human population, but has dramatically influenced the course of civilization with profound sociological and economic implications (Shah, S. 2010). Transmitted by mosquitoes, the sporozoite form of the parasite enters the blood stream to infect hepatocytes, where they become merozoites that infect red blood cells (erythrocytes). Within erythrocytes, merozoites begin a […] cycle of growth and division, after which the parasite is released to infect new red blood cells. Gametocytes, which form within erythrocytes as well, circulate in the bloodstream and are ingested by the mosquito, thereby completing the life cycle (see CDC website). To profile malarial lines for differential chemical responses and to identify inhibitors of malarial growth, an assay that measures P. falciparum growth and replication within erythrocytes was employed. This assay uses a DNA binding fluorescent dye (SYBR Green) to detect parasite DNA following cell lysis. Because mature erythrocytes lack DNA, only Plasmodium-derived DNA is detected. The P. falciparum line cp250, derived from a malarial isolate from Cambodia, (Mu, J., et al. 2010) was added to the panel of lines, Dd2, HB3, 7G8 and GB4 in this study.
Laboratory of Assay Development and Screening Technology [ADST] and NIH Chemical Genomics Center [NCGC]
Boston University, Chemistry Department, Center for Chemical Methodology and Library Development [CMLD-BU]
NIH National Institute of Allergy and Infectious Diseases [NIAID]
ADST Assay Protocol Summary:
The 1536-well SYBR Green viability assay was based on the method of Bennett et al (2004) and described previously in 1536-well format (Yuan J., et al. 2009). For screening 3 ul culture medium was dispensed into 1536 well black clear bottom plates (Aurora Biotechnologies) using a Multidrop Combi (Thermo Fisher Scientific Inc.), 23 nL compounds in DMSO were added by a pin transfer (Cleveland, P.H. and Koutz, P.J, 2005) using a pin tool-based delivery system (Kalypsys), and 5 ul of erythrocytes infected with P. falciparum one of five lines (cp250, Dd2, HB3, 7G8 or GB4, 0.3% parasitemia, 2.5% hematocrit final concentration) were added. The plates were incubated at 37C in a humidified incubator in 5% CO2 for 72 h, and 2 ul lysis buffer (20 mM Tris HCl, 10 mM EDTA, 0.16% saponin, 1.6% triton X, 10X SYBR Green I (supplied as 10,000X final concentration by Invitrogen) was added to each well. The plates were mixed for 25 sec with gentle shaking and incubated overnight at room temperature in the dark. The following morning, fluorescence intensity at 485(14) nm excitation and 535(25) nm emission wavelengths was measured on an EnVision (Perkin Elmer) plate reader. Plate reads were normalized relative to the control inhibitor (0.29 uM artemisinin) and vehicle (DMSO) wells present on each plate and then corrected by an algorithm using vehicle-only control plates at the beginning and end of the compound plate stack.
Shah, S. (2010). The Fever: how malaria has ruled humankind for 500,000 years. New York, Sarah Crichton Books.
CDC web site, http://www.cdc.gov/malaria/about/biology/index.html
Mu, J., Myers, R.A., Jiang, H., Liu, S., Ricklefs, S., Waisberg, M., Chotivanich, K., Wilairatana, P., Krudsood, S., White, N.J., et Plasmodium falciparum genome-wide scans for positive selection, recombination hot spots and resistance to antimalarial drugs Nature Genetics 2010, 42, pp 268-271
Bennett TN, Paguio, M., Gligorijevic, B., Seudieu, C., Kosar, A. D., Davidson, E., and Roepe, P. D. Novel, rapid, and inexpensive cell-based quantification of antimalarial drug efficacy Antimicrobial Agents Chemother. 2004, 48(5): pp 1807-10
Yuan J, Johnson RL, Huang RL, Wichterman J, Jiang HY, Hayton K, Fidock DA, Wellems TE, Inglese J, Austin CP, Su XZ. […]
Potency means the concentration at half of the fitted maximal effect.

activity, negative = inhibition, inactive:
Cc1cc2c(c(=O)n1-c1ccccc1)[C@H]1O[C@](c3ccsc3)(Cc3cc(C#N)ccc31)O2 -12.3% [at 6.11 µM], C=CCN1C=C2C(=O)C(C)(OC(=O)CCC(=O)OC)C(=O)C(Br)=C2C=C1c1ccc(OC)cc1 (stereo not given) -0.526%, COC(=O)CCCC1=CC2=CC(=O)C(C)(OC(=O)c3cccs3)C(=O)C2=CN1CC1CC1 (stereo not given) 4.96%, COC(=O)CCC(=O)OC1(C)C(=O)C=C2C=C(C3CC3)N(c3ccc(OC)cc3)C=C2C1=O (stereo not given) -3.33%, COC(=O)C1=C(C(=O)OC)[C@@H]2N(Cc3ccccc3)c3ccccc3[C@@]23C[C@@H](C(=O)OC)N(C(=O)COCc2ccccc2)C3=N1 2.09%, C[C@H]1Cc2c(-c3ccccc3)nc3c(c2CO1)CN(C(=O)c1cc(I)ccc1F)CC3 -1.34%, COC(=O)CCC(=O)OC1(C)C(=O)C=C2C=C(C3CC3)N(C(CO)CO)C=C2C1=O (stereo not given) -6.5%, CC#CCN1c2ccccc2[C@]23C[C@@H](C(=O)OC)N(C(=O)c4ccco4)C2=NC(C(=O)OC)=C(C(=O)OC)[C@H]13 3.01%, CC1(OC(=O)C2CCCC2)C(=O)C=C2C=C(c3ccsc3)N(CCc3c[nH]c4ccccc34)C=C2C1=O (stereo not given) 4.2%, COC(=O)[C@H]1[C@@H](C)N(Cc2ccccc2)C(=O)N[C@H]1c1ccccc1 4.2%, COC(=O)C1=C(C(=O)OC)[C@@H]2N(C)c3ccc(OC)cc3[C@@]23C[C@@H](C(=O)OC)N(S(=O)(=O)c2ccc(Br)cc2)C3=N1 -3.32%, C[C@H]1Cc2c(COc3ccccc3)nc3c(c2CO1)CN(S(=O)(=O)c1ccc(C#N)cc1)CC3 -2.85%, C[C@H]1Cc2c(COc3ccccc3)nc3c(c2CO1)CN(C(=O)Cc1cccs1)CC3 3.57%, C=CCN1c2ccccc2[C@]23C[C@@H](C(=O)OC)N(S(=O)(=O)c4ccc(Br)cc4)C2=NC(C(=O)OC)=C(C(=O)OC)[C@H]13 3.87%, CCN1C(=O)N[C@@H](c2cccc(C(F)(F)F)c2)C(C(=O)OC)=C1C 0.222%, CCN1C(=O)N[C@H](c2ccc(Br)cc2)C(C(=O)OC)=C1C 2.65%, C=C[C@@]1(C)CC[C@H](O)[C@H]2C(=O)CCC[C@H]21 -10.8% [at 6.11 µM], CCCCC1=CC2=CC(=O)C(C)(OC(=O)CC)C(=O)C2=CN1CC(C)C (stereo not given) -0.0953%, C[C@H]1CC[C@H]2C(=O)N(Cc3ccccc3)C[C@H](O)CN2[C@H]1c1cccc(Br)c1 -13.3% [at 6.11 µM], CCCCS(=O)(=O)N1C2=NC(C(=O)OC)=C(C(=O)OC)[C@@H]3Nc4ccccc4[C@]23C[C@H]1C(=O)OC 5.22%, C=CCN1c2ccccc2[C@]23C[C@@H](C(=O)OC)N=C2NC(C(=O)OC)=C(C(=O)OC)[C@H]13 -1.07%, CC1(C)O[C@@H]2[C@@H](O1)C(c1ccccc1)(c1ccccc1)OP(=O)(O)OC2(c1ccccc1)c1ccccc1 -9.39% [at 6.11 µM], COc1cccc([C@@H]2Oc3ccc(Br)cc3[C@H](O)[C@@H]2O)c1 -6.62% [at 6.11 µM], CCOC(=O)NN=C1C[C@@H](O)[C@@H](O)[C@@H]2[C@H]3C(=O)N(CC)C(=O)[C@@H]3CC[C@@H]12 -4.7% [at 6.11 µM], C=C(C)C(=O)c1ccc2c(c1)OCO2 0.0177% [at 6.11 µM], COC(=O)CCC(=O)OC1(C)C(=O)C=C2C=C(C3CC3)N(CC3CC3)C=C2C1=O (stereo not given) -6.09%, COC(=O)C1=C(C(=O)OC)[C@@H]2N(C)c3ccc(OC)cc3[C@@]23C[C@@H](C(=O)OC)N(S(=O)(=O)c2ccc(OC)cc2)C3=N1 -0.78%, CCCCS(=O)(=O)N1CCc2nc(COc3ccccc3)c3c(c2C1)CO[C@@H](C)C3 -0.0713%, CC1(OC(=O)CCc2ccccc2)C(=O)C=C2C=C(c3ccc(C#N)cc3)N(Cc3ccco3)C=C2C1=O (stereo not given) 0.591%, C=CCN1C=C2C(=O)C(C)(OC(=O)CC)C(=O)C=C2C=C1CCCC (stereo not given) -2.99%, COC(=O)C1=C(C(=O)OC)[C@@H]2N(Cc3ccccc3)c3ccccc3[C@@]23C[C@@H](C(=O)OC)N(S(=O)(=O)c2c(C)noc2C)C3=N1 0.193%, CCN1C(=O)N[C@@H](c2cccs2)C(C(C)=O)=C1C 0.521%, COC/C=C/C1=CC2=CC(=O)C(C)(OC(=O)c3cnc4ccccc4n3)C(=O)C2=CN1CCCCO (stereo not given) 2.82%, COC(=O)C1=C(C(=O)OC)[C@@H]2N(Cc3ccccc3)c3ccccc3[C@@]23C[C@@H](C(=O)OC)N(S(=O)(=O)c2ccc([N+](=O)[O-])cc2)C3=N1 -5.24%, CCN1C(=O)N(C)[C@@H](c2ccccc2)C(C(=O)OC)=C1C -1.23%, C=CCN1c2ccccc2[C@]23C[C@@H](C(=O)OC)N(S(=O)(=O)c4ccc(C#N)cc4)C2=NC(C(=O)OC)=C(C(=O)OC)[C@H]13 5.6%, COC(=O)C1=C(C(=O)OC)[C@@H]2N(C)c3ccc(OC)cc3[C@@]23C[C@@H](C(=O)OC)N(C(=O)CC(C)C)C3=N1 4.48%, CCCCn1c(C)cc2c(c1=O)[C@H]1O[C@](c3ccsc3)(Cc3ccccc31)O2 -11% [at 6.11 µM], CCCCc1nc2c(c3c1C[C@H](C)OC3)CN(S(=O)(=O)c1ccc3c(c1)OCCN3C)CC2 -3.05%

Potency, active:
COC(=O)C1=C(C)N(Cc2ccccc2)C(=NCCc2cccnc2)NC1c1ccc(Br)cc1 (stereo not given) 1500 nM
